High-throughput results: PubChem BioAssay, National Center for Advancing Translational Sciences (NCATS)
VDR inhibitor – vitamin D3 receptor (human) inhibition; P11473; VDR-SRC2-3 peptide fluorescence polarization, 2 h; Potency, µM, without a hit: max response, negative = inhibition, hits mostly inhibitors; hit rate 0.93% among 400,000; AID 504847; also: % is scaled to controls: 0 for no effect and ±100 for the full control effect
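FP read-out; VDR + SRC2-3 coactivator peptide; 23 nl compound by pintool; 2 h RT incubation; reagents held at 4 deg C, protected from light.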
PTAP TSG101 blk – blocks PTAP/TSG101 interaction to inhibit HIV-1 budding; Potency, µM (top dose mostly 115 µM), for inactives: top-dose activity change, negative = inhibition, hits mostly inhibitors; Q99816; Fluorescence polarization, FITC-PTAP peptide / Tsg101 binding; 340,000 tested, under 10 active; active = well fitted inhibition curve with a large enough effect in the main read-out, with a control signal flat, not every such curve was filed as active; inconclusive = small, poorly fitted or top-dose-only effect, or effect the other way, or a change in a side signal; inactive = no such curve, though single readings can be large or run the other way; also: % of control where 0% means no effect
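Steps: Tsg101 binding domain dispensed (10 uM final), compounds pinned in DMSO, FITC-labeled PTAP-motif peptide added (50 nM final); after 20 min binding at room temperature, polarization measured.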
USP1 inh – USP1/UAF1 (human) deubiquitinase inhibition; O94782; recombinant USP1/UAF1, Ub-Rhodamine cleavage fluorescence; Potency, µM (doses to about 57.1 µM), for the others: at the top dose activity change, negative = inhibition, usual class: inhibitors; hit rate 0.23% among 390,000; AID 743255; also: % is scaled to controls: 0 for no effect and ±100 for the full control effect; nearly all actives have a fitted effect of over 60% in size
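USP1/UAF1 complex (1 nM) preincubated 15 min at room temperature with compound, then Ub-Rho substrate (150 nM final) added. Kinetic fluorescence at 480/540 nm over 6 reads at 60 s intervals; 50 mM HEPES pH 7.8, 0.5 mM EDTA, 0.1 mg/ml BSA, 1 mM TCEP, 0.01% Tween-20.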
GCN5L2 inh – blocks human GCN5L2 histone acetyltransferase | Q92830 | AID 504327 | hit rate 0.21% among 390,000 | GCN5L2 HAT assay, ThioGlo1 CoA-SH fluorescence | Potency, µM (top dose mostly 58.9 µM), without a hit: top-dose activity change, negative = inhibition, most hits filed as inhibitors; also: % is scaled to controls: 0 for no effect and ±100 for the full control effect
Target sequence (Q92830 whole entry, looked up): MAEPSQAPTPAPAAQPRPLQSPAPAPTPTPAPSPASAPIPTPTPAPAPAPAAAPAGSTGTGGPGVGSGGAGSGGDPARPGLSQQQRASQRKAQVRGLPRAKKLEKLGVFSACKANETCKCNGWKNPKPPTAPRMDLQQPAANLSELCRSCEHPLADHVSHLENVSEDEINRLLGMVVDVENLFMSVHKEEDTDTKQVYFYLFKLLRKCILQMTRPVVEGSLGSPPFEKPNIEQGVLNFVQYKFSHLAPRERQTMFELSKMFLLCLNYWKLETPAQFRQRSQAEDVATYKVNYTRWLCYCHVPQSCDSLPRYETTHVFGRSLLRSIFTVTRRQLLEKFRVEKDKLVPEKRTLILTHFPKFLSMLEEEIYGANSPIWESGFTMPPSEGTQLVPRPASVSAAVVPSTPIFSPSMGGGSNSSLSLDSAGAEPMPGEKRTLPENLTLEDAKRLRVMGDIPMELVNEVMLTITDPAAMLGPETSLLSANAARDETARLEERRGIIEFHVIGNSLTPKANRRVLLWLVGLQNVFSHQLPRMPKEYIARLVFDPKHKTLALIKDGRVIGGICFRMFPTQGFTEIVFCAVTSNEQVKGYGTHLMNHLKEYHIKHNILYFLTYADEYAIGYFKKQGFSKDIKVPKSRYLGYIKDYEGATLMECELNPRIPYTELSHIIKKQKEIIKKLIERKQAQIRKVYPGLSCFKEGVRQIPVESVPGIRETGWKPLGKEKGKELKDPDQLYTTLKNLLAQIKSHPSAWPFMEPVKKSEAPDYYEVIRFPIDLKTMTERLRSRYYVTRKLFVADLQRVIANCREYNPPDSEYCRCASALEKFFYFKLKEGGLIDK
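qHTS, 1536-well. 20nM enzyme, pH 7.5 HEPES/EDTA/Tween-20 buffer; 15 min compound preinc., RT. Start: 75uM H3(1-25), 70uM AcCoA, 50uM ThioGlo1. Read Ex340/Em540 at t=0 (autofluorescence flag) and t=20 min.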
PLK1 PBD block – blocks phosphopeptide binding to human PLK1 polo-box domain. Plk1 PBD binding of FITC phosphopeptide, fluorescence polarization. hit rate 2.8% among 360,000. AID 720504. Potency, µM, for the others: max response, negative = inhibition, hits mostly inhibitors; also: series mostly up to about 57 µM; % is scaled to controls: 0 for no effect and ±100 for the full control effect; nearly all actives have a fitted effect of over 65% in size
An asterisk follows results filed as active; ? = inconclusive; . = not tested or not shown. Compounds with a hit are over-represented: about 3% of the library has one in this group of screens. Unless noted, calls follow the shape of the dose curve; as a rule, active = well fitted curve in the direction sought with a large enough effect; inconclusive = small, poorly fitted or top-dose-only effect, or another doubt; inactive = no such curve, though single readings can be large; an effect the other way counts as inactive or inconclusive. Potency is read from the fitted curve at half-maximal effect.

SMILES	VDR inhibitor	PTAP TSG101 blk	USP1 inh	GCN5L2 inh	PLK1 PBD block
CCN(CC)C(=O)c1cccc(-c2csc(C(O)(c3ccccc3)C(F)(F)F)n2)c1 (stereo unspecified)	.	.	.	.	-1.9%
CCc1ccc(S(=O)(=O)/N=C2\C=C(Nc3ccc(C(=O)O)cc3)C(=O)c3ccccc32)cc1	3.7%	-5.3%	17.8µM*	-0.8%	-16.8%
COc1ccc(-n2nc(C(=O)N3CCCCC3)c3c4ccccc4n(C)c3c2=O)cc1Cl	-16.0%	.	-3.5%	-2.7%	.
O=C(COc1ccc(F)cc1)NC1CC(=O)N(c2ccc3c(c2)OCCO3)C1 (stereo unspecified)	-2.5%	.	1.7%	-2.1%	.
Cc1cc(O)c2c(c1)C(=O)[C@@]13Oc4c5c(c(O)c6c(O)cc(C)cc46)C(=O)C[C@H](O)[C@H]5[C@@H]1[C@@H](O)CC(=O)C3=C2O	-4.8%	-11.8%	-23.9%	.	3.36µM*
O=C(CSc1nc(-c2ccc(F)cc2)cc(C(F)(F)F)n1)NCc1ccco1	-28.0%	0.7%	-16.0%	-0.6%	2.99µM*
C=CCN1C(=O)/C(=C\c2ccc(OC(=O)c3ccco3)c(OC)c2)SC1=S	-2.3%	-0.2%	-23.8%	-11.3%	3.2%
COc1cc(/C=C2\SC(=O)N(CC(=O)Nc3cccc(C)c3)C2=O)cc([N+](=O)[O-])c1O	70.8µM*	-3.9%	-26.0%	-10.0%	9.47µM*
CCOC(=O)c1sc(NC(=O)/C=C/c2ccc(F)cc2)nc1C	-12.6%	-2.8%	-8.1%	-1.6%	21.2µM*
Cc1cn2c(=O)cc(COc3cccc(NC(=O)c4ccc(C(C)(C)C)cc4)c3)nc2s1	-7.1%	.	-26.8%	-0.7%	.
O=c1c(CCc2ccccc2)nc2cnc(N3CCNCC3)nc2n1Cc1ccc(F)cc1	-8.6%	.	.	?	.
CCOc1ccc(S(=O)(=O)Nc2cc3c(C(=O)OC)c(COC)oc3c3ccccc23)cc1	-8.4%	.	-27.1%	-2.3%	.
CCOc1ccc(CCNC(=O)c2c(C)oc3ncn(CC(C)C)c(=O)c23)cc1OCC	12.9%	.	-26.0%	24.9%	.
COC(=O)C1=C(C(=O)OC)C(c2cc(Br)ccc2O)c2sc(=O)[nH]c2S1 (stereo unspecified)	?	1.3%	-24.8%	-2.4%	2.99µM*
COC(=O)c1c(NC(=O)/C=C/C(=O)O)sc(C)c1-c1ccc(C)c(C)c1	89.1µM*	-4.2%	-20.9%	-4.5%	?
O=C1C=C(N2CCOCC2)c2ccccc2C1=O	?	-1.7%	3.16µM*	-9.2%	-17.9%
O=C(CCN1CCc2ccccc21)c1ccc2c(c1)OCCO2	-28.3%	-6.2%	-26.5%	-0.8%	?
COc1ccc(NC(=O)N(C)C[C@H]2Oc3ccc(NC(=O)CCC(F)(F)F)cc3C(=O)N([C@H](C)CO)C[C@@H]2C)cc1	-2.4%	-2.3%	-24.0%	-2.0%	-9.7%
Cn1c(N2CCN(C(=O)NCc3ccccc3)CC2)nc2ccccc21	3.1%	-7.3%	-7.1%	-0.3%	-7.2%
COc1ccc(OCc2cc(C(=O)N(C)CC3CCCCO3)no2)c(Cl)c1 (stereo unspecified)	2.3%	1.1%	-11.7%	3.2%	-7.5%
Cc1cccc(Nc2c([N+](=O)[O-])c(=O)n(C)c3ccccc23)c1	?	0.3%	-8.6%	-0.4%	26.7µM*
COc1ccccc1-n1cc(-c2ccc(C)cc2)[nH]c1=S	-12.8%	-0.9%	-18.6%	-0.4%	-5.6%
O=C(COc1ccc(Cl)cc1)NCc1ccc(F)cc1	-22.9%	-4.6%	-18.9%	-2.8%	26.7µM*
COc1cccc(CN(C)C(=O)c2[nH]c(C)c(C(C)=O)c2C)c1OC	?	-0.2%	-17.7%	-3.1%	26.7µM*
O=C1C(=O)N(CCN2CCOCC2)C(c2ccccc2)/C1=C(\O)c1ccc2c(c1)OCCO2 (stereo unspecified)	2.4%	-3.2%	-13.0%	-4.4%	-1.3%
SMILES	VDR inhibitor	PTAP TSG101 blk	USP1 inh	GCN5L2 inh	PLK1 PBD block
Cc1nc2[nH]c(=S)[nH]c(=O)c2nc1C	-18.1%	-2.7%	-3.1%	.	-11.4%
CC(C)(C)C(=O)c1cn(CC(=O)NCc2ccc3c(c2)OCO3)c2ccccc12	-0.9%	-0.8%	-22.6%	0.0%	-11.8%
CN(Cc1ccco1)c1ncncc1-c1ccccc1C(F)(F)F	50.1µM*	.	.	-2.5%	.
O=C(Cn1nc2ccccc2n1)N/N=C/c1cc([N+](=O)[O-])ccc1O	-21.8%	-10.8%	-6.9%	-15.4%	7.52µM*
CCOc1ccccc1CN1CCNC(=O)C1CC(=O)NC1CCCCCC1 (stereo unspecified)	?	-7.0%	-14.9%	1.5%	21.2µM*
CCN(CC)CCN(C(=O)c1ccco1)c1nc2ccc(Br)cc2s1	11.8%	.	-0.9%	-13.6%	.
COc1cc(/C=C/C(=O)Nc2nnc(C(C)(C)C)s2)cc(OC)c1OC	-19.1%	-2.9%	-15.2%	-10.1%	23.8µM*
